Data on 15 compounds can be found in PubChem BioAssay (NCI).

Experiment in all cases: NCI-60 one-dose screen, 48 h (100 = growth as untreated, 0 = no growth, -100 = all killed)
Settings in all cases: 10 µM unless noted

The subject of experiment [1] is T-47D breast.
The subject of experiment [2] is BT-549 breast.
Experiment [3] concerns MDA-MB-435 melanoma.
The test system of experiment [4] is SW-620 colon.
Experiment [5] deals with MCF7 breast.
Experiment [6] has as its system HCT-116 colon.
Experiment [7] has as its system HCC-2998 colon.
Experiment [8] relates to KM12 colon.
Experiment [9] has as its system MDA-MB-468 breast.

Compounds without any hit were thinned out: in the full panel of roughly 83,000, 20% have a hit.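 In brief: 96-well plates, 48 h treatment, single concentration, percent growth endpoint.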 Values without a mark were called inactive. Active and inactive are the calls of the source. Rule for the calls: active = growth percent below 10; inactive = the rest.

Turning to `COc1ccc(N=Nc2c(N)nn3c(-c4ccc5c(c4)C=S=C5)ccnc23)cc1`, the growth is 3.67% (active) in [1]; 19.9% in [2]; 83.8% in experiment [3]; 65.5% in [4]; 31.1% in [5]; 20.1% in experiment [6]. For the same compound, the growth in experiment [7] is 48%; in experiment [8], 42.5%; in experiment [9], 16.6%.
As to `c1ccc(CSc2nnc(-c3ccc4nc(-c5ccccc5)[nH]c4c3)o2)cc1`, the growth in experiment [1] was 15.4%; in experiment [2] it was 35.4%; in [3] it was 9.59% (active); in experiment [4] it was 10%; in experiment [5], 1.53% (active); in [6], 2.99% (active). Moreover, the growth in [7] is 62%; in [8], 55%; in experiment [9], 2.91% (active).
Regarding `O=C1/C(=C/c2cccc3c2OCO3)Cc2c(F)cc(Br)cc21`, the growth was 95.2% in [1]; 123% in experiment [2]; 104% in experiment [3]; 114% in experiment [4]; 84.2% in experiment [5]; 104% in experiment [6]. Moreover, the growth in experiment [7] is 117%; in experiment [8], 110%; in experiment [9], 105%.
Consider `O=C(Nc1ccc(S(=O)(=O)N2CCCCC2)cc1)C(Cl)Cl`, for which the growth is 101% in [1]; 124% in experiment [2]; 109% in [3]; 109% in experiment [4]; 101% in experiment [5]; 105% in [6]. Moreover, the results for the growth in experiment [7], in [8] and in [9] were 124%, 104% and 118%, respectively.
Regarding `C[C@@H](Nc1c(C#N)cnc2ccc(-c3cnc4[nH]ncc4c3)cc12)c1ccccc1`, the growth in experiment [1] is 10.9%; in [2], -21.7% (active); in experiment [3], 22.4%; in [4], 40.2%; in experiment [5], -27.9% (active); in experiment [6] it was 20.2%. In addition, the growth was 33.3% in [7], 30% in experiment [8] and -70.1% (active) in [9].
On to `O=C1/C(=C/c2cnc(-c3ccccc3)s2)SC(=S)N1Cc1ccc2c(c1)OCO2`, for which the growth is 47.4% in [1]; 69.2% in experiment [2]; 94.5% in [3]; 102% in experiment [4]; 59.3% in [5]; 69.4% in experiment [6]. The growth in [7] was 102%; in [8], 99.7%; in experiment [9], 43.2%.
Take `Cc1ccc(N=Nc2c(N)nn3c(-c4cc5cc(Br)ccc5oc4=O)ccnc23)cc1`: the growth in [1] is 56.4%; in experiment [2], 53%; in experiment [3], 113%; in experiment [4], 107%; in experiment [5] it was 51.1%; in [6], 44.5%. For the same compound, the values for the growth in [7], in [8] and in [9] were 87.1%, 72.4% and 73.5%, respectively.
Consider `Cc1ccccc1Nc1nnc(-c2c[nH]c3ccccc23)o1`, for which the growth was 39.7% in experiment [1]; 17.7% in experiment [2]; -47.2% (active) in experiment [3]; 19.6% in [4]; 21.8% in experiment [5]; 19.3% in experiment [6]. The growth is 11.3% in experiment [7], 25% in experiment [8] and -35.5% (active) in experiment [9].
For the compound `COc1ccc(OC)c(Cn2cc(C#N)c(N)c2C(=O)c2ccc(Br)cc2)c1`, the growth was 35.6% in experiment [1]; -86.3% (active) in experiment [2]; 0.655% (active) in experiment [3]; 31.2% in [4]; 27.9% in [5]; 24.3% in experiment [6]. Moreover, the growth is 71.8% in [7], 40% in experiment [8] and 2.73% (active) in experiment [9].
`O=C1NC(=S)/C(=C/c2cn(-c3ccccc3)nc2-c2ccccc2)S1`: the growth in experiment [1] is 0.334% (active); in experiment [2], -9.85% (active); in experiment [3], 24.6%; in experiment [4], 39.3%; in [5], 3.28% (active); in experiment [6], 18.6%. The growth is 29.2% in [7], 19.4% in experiment [8] and 22.3% in experiment [9].
For `O=C(c1cc2cc(OCCCN3CCC3)ccc2[nH]1)N1C[C@@H](CCl)c2c1cc(OCc1ccccc1)c1ccccc21`, the growth was -11.6% (active) in [1]; -48% (active) in experiment [2]; -78.8% (active) in experiment [3]; 0.696% (active) in experiment [4]; -9.07% (active) in experiment [5]; -80.6% (active) in [6]. For the same compound, the figures for the growth in experiment [7], in experiment [8] and in experiment [9] were -77.1% (active), -5.46% (active) and -76.3% (active), respectively.
As to `Nc1nn2c(-c3cc4ccccc4oc3=O)ccnc2c1N=Nc1ccccc1`, the growth is 85.9% in experiment [1]; 29.5% in experiment [2]; 107% in [3]; 93% in experiment [4]; 52.7% in experiment [5]; 6.75% (active) in experiment [6]. Moreover, the growth in experiment [7] was 105%; in experiment [8] it was 92%; in experiment [9], 78.3%.
Take `Cc1ccc(Nc2nnc(-c3c[nH]c4ccccc34)o2)c(C)c1`: the growth in experiment [1] is 44.3%; in experiment [2], 29.6%; in experiment [3], -41.8% (active); in [4], 30.9%; in [5], 14.3%; in experiment [6], 1.32% (active). Further, the growth in [7] was -13.6% (active); in [8], 7.83% (active); in experiment [9], -17% (active).
As to `CS(=O)(=O)Nc1cncc(-c2ccc3ncnc(NCc4ccccc4)c3c2)c1`, the growth was 3.96% (active) in experiment [1]; 2.92% (active) in [2]; 55.1% in [3]; 38.9% in experiment [4]; 9.82% (active) in experiment [5]; 19.1% in experiment [6]. Besides, the growth in experiment [7] was 45.9%; in experiment [8], 65.5%; in [9] it was -34% (active).
On to `CC(=O)C[n+]1cccc2c3ccccc3ccc21`, for which the growth in [1] is 77.2%; in experiment [2], 107%; in experiment [3] it was 84.6%; in experiment [4], 92.3%; in experiment [5] it was 77.7%; in [6], 87.4%. The values for the growth in experiment [7], in experiment [8] and in experiment [9] were 114%, 88.2% and 8.54% (active), respectively.
